HCV inhibitor: HCV inhibition. Huh7.5.1 HCVcc-Cre infection, luciferase reporter, 44 h. Potency, µM (highest dose often 41.8 µM), most hits filed as inhibitors. 3.4% of 340,000 active. AID 651820; active means well fitted inhibition curve with a large enough effect; inconclusive means small, poorly fitted or top-dose-only effect, or another doubt; inactive means no such curve, though single readings can be large or run the other way
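Reporter virus HCVcc-Cre (~0.5 moi) infects cells exposed to compound; seeding density 1,000 cells/well with 4 h settling beforehand. Luminescence, 15 sec read, taken 44 h post-infection following a 15 min RT substrate incubation.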
VACV mCherry inh: vaccinia inhibition (mCherry reporter); Vaccinia virus mCherry reporter infection, fluorescence; Potency, µM (titrated, usually from 36.5 µM), usual class: inhibitors; 0.63% of 310,000 active; AID 720579; calls by dose curve; tested in A549 cells; further: nearly all actives have a fitted effect of over 35% in size
Marburg entry inh: blocks Marburg virus binding to or entry into cells; 1.8% of 300,000 active; Potency, µM (top dose mostly 37.8 µM), actives largely listed as inhibitors; AID 540276; Marburg virus pseudotyped entry inhibition, cell reporter; calls by dose curve; tested in HEK293 cells
LASV entry inh: Lassa virus entry inhibition | Lassa virus pseudotype entry inhibition, cell reporter | Potency, µM (series often up to 37.9 µM), most hits filed as inhibitors | AID 540256 | 1.2% of 300,000 active; calls by dose curve; tested in HEK293 cells; further: nearly all actives have a fitted effect of over 50% in size
FMDV antiviral: foot and mouth disease virus antiviral activity | 1.2% of 410,000 active | Potency, µM (highest dose often 57.9 µM), usual class: inhibitors | AID 1159524 | FMDV antiviral cell-based qHTS; calls by dose curve; tested in HEK293T cells; further: read-out not given here; nearly all actives have a fitted effect of over 45% in size
Vaccinia Venus: inhibitors of vaccinia virus (Venus reporter); Potency, µM (top dose mostly 36.5 µM), hits mostly inhibitors; 0.46% of 330,000 active; Vaccinia virus Venus reporter expression, fluorescence; AID 720580; calls by dose curve; tested in A549 cells; further: nearly all actives have a fitted effect of over 30% in size
Each line names hits and unclear results; the compound was inactive in the other large screens; ! = not active in a repeat. Shown are actives, neighbours in structure and some others; about 5.3% of the full set was active somewhere.

COC(=O)C1=C(C)NC(C)=C(C(=O)OCCN(C)Cc2ccccc2)[C@@H]1c1cccc([N+](=O)[O-])c1	Marburg entry inh 8.2µM (no result: HCV inhibitor, VACV mCherry inh, LASV entry inh, FMDV antiviral, Vaccinia Venus)
CC(C)(C)c1ccc(O)c(N=Cc2cccc([N+](=O)[O-])c2)c1	none (no result: HCV inhibitor, Marburg entry inh, LASV entry inh, FMDV antiviral)
CCOC(=O)C1=C(N)Oc2cc(O)ccc2C1c1ccccc1 (configuration not stated)	FMDV antiviral inconclusive (no result: VACV mCherry inh, Marburg entry inh, LASV entry inh, Vaccinia Venus)
Cc1cccc(NC(=O)CCC(=O)N/N=C/c2ccc(O)cc2O)c1	HCV inhibitor inconclusive, VACV mCherry inh 6.3µM, Marburg entry inh inconclusive, LASV entry inh inconclusive
COc1ccc(/C(N)=N/OC(=O)Cc2cccs2)cc1OC	HCV inhibitor inconclusive, Marburg entry inh inconclusive
CN(Cc1nc(Cc2ccccc2F)no1)Cc1cccc2ncccc12	HCV inhibitor 11.2µM, LASV entry inh inconclusive, FMDV antiviral 15.8µM
Cc1ccccc1-c1nc(CS(=O)(=O)CC(=O)N2CCN(c3ccccc3)CC2)c(C)o1	FMDV antiviral inconclusive (no result: HCV inhibitor)
CCOC(=O)c1c(C)n(Cc2ccco2)c2ccc(OC)cc12	HCV inhibitor 12.6µM
O=[N+]([O-])c1ccc(S(=O)(=O)CC(CN2CCOCC2)N2CCOCC2)cc1 (configuration not stated)	HCV inhibitor 11µM, VACV mCherry inh inconclusive, Marburg entry inh inconclusive, LASV entry inh inconclusive, Vaccinia Venus inconclusive
COc1cc2ccc(C(C)=NNC(N)=S)cc2cc1OC	VACV mCherry inh 6.31µM, Vaccinia Venus inconclusive (no result: HCV inhibitor, Marburg entry inh, LASV entry inh)
CN(C)C(CNC(=O)c1ccc(Cl)c(S(=O)(=O)N2CCCCCC2)c1)c1ccccc1 (configuration not stated)	HCV inhibitor 6.3µM, FMDV antiviral inconclusive (no result: VACV mCherry inh, Marburg entry inh, LASV entry inh, Vaccinia Venus)
Cc1ccc2c(c1)cc1c(=O)n(Cc3ccccc3Cl)nc(C)n12	Marburg entry inh inconclusive (no result: HCV inhibitor)
Cc1nn(CCC(N)=O)c2nc(-c3cccs3)cc(C(F)(F)F)c12	HCV inhibitor 10µM, Marburg entry inh inconclusive, LASV entry inh inconclusive, FMDV antiviral inconclusive
COc1ccccc1C(=O)NC(=O)Nc1c(C)cc(C)cc1C	HCV inhibitor 13µM (no result: VACV mCherry inh, Marburg entry inh, LASV entry inh, Vaccinia Venus)
CCOC(=O)Cn1c(S(=O)(=O)Cc2ccccc2Cl)nc(-c2ccccc2)c1-c1ccccc1	Marburg entry inh 5.2µM, LASV entry inh 12µM (no result: VACV mCherry inh, Vaccinia Venus)
COc1ccc2c(c1OC)C(=O)OC2N1C(=O)CC[C@H]1C(=O)NCC1CCCO1 (some centres not stated)	HCV inhibitor 0.562µM (no result: Marburg entry inh, LASV entry inh)
COc1ccc([C@H]2C[C@H](c3ccccc3)Nc3nc(N)nn32)cc1	none (no result: HCV inhibitor, VACV mCherry inh, LASV entry inh, FMDV antiviral, Vaccinia Venus)
O=C(c1ccncc1)N1CCN(c2cc(-c3ccccc3)nc3cc(-c4cccc(Cl)c4)nn23)CC1	VACV mCherry inh inconclusive, FMDV antiviral 28µM, Vaccinia Venus inconclusive (no result: HCV inhibitor, Marburg entry inh, LASV entry inh)
COCCOC(=O)C1=C(C)NC(C)=C(C(=O)OC(C)C)[C@@H]1c1cccc([N+](=O)[O-])c1	Marburg entry inh inconclusive (no result: HCV inhibitor, VACV mCherry inh, LASV entry inh, Vaccinia Venus)
CCc1ccc2oc(C(=O)Nc3nonc3CC)c(C)c2c1	HCV inhibitor inconclusive
CCOc1ccc(NC(=O)c2ccc(NC(=O)N3CCSc4ncccc43)cc2)cc1	FMDV antiviral 32µM (no result: HCV inhibitor, Marburg entry inh)
O=C(NC(C(=O)N/N=C/c1cccc2ccccc12)c1n[nH]c(=O)c2ccccc12)c1ccccc1 (configuration not stated)	HCV inhibitor 22µM, Marburg entry inh inconclusive, LASV entry inh inconclusive, Vaccinia Venus inconclusive (no result: VACV mCherry inh)
C/C(=N\NC(N)=S)c1ccc2c(c1)OCCO2	HCV inhibitor inconclusive, VACV mCherry inh inconclusive, Vaccinia Venus inconclusive
CCOC(=O)C1=C(C)NC(C)=C(C(=O)OC)[C@H]1c1cccc([N+](=O)[O-])c1	none (no result: HCV inhibitor, LASV entry inh)
CCc1ccc2occ(CC(=O)N(Cc3ccccc3)C3CCS(=O)(=O)C3)c2c1 (configuration not stated)	Marburg entry inh inconclusive, LASV entry inh inconclusive (no result: HCV inhibitor)
O=C(CCCCCNc1nc(=S)[nH]c2ccccc12)NCCc1ccc(Cl)cc1	Marburg entry inh inconclusive
CCc1cc(Cn2nc(-c3ccccc3)cc2C(=O)NCc2cccc(Br)c2)on1	HCV inhibitor 3.2µM (no result: Marburg entry inh, LASV entry inh)
COc1ccc(C(=O)/C=C/c2cc(OC)c(O)c(OC)c2)c(F)c1	HCV inhibitor 13µM, VACV mCherry inh inconclusive, Marburg entry inh inconclusive, LASV entry inh 13µM, FMDV antiviral inconclusive
CCOc1ccc(CCNC(=O)CS(=O)(=O)Cc2nc(-c3ccccc3F)oc2C)cc1	HCV inhibitor 10µM, Marburg entry inh inconclusive
N#CCC(=O)N/N=C/c1cc(-c2ccccc2)n(-c2ccc(Cl)cc2)c1-c1ccccc1	HCV inhibitor inconclusive, Marburg entry inh inconclusive, LASV entry inh inconclusive, FMDV antiviral 25.1µM
COC(=O)[C@@H](NC(=O)C1CCCN(c2nc(C)c3ccc(C)cc3n2)C1)C(C)C (some centres not stated)	none (no result: HCV inhibitor, Marburg entry inh, LASV entry inh)
CCCOCc1ccc(O)c2ncccc12	HCV inhibitor 5.6µM, VACV mCherry inh inconclusive, Marburg entry inh inconclusive, LASV entry inh inconclusive, Vaccinia Venus inconclusive
COc1ccccc1NC(=O)C1CCN(C(=O)c2sc3nc[nH]c(=O)c3c2C)CC1	none (no result: HCV inhibitor, Marburg entry inh)
CC(C)c1ccccc1NC(=O)CSc1n[nH]c(=O)n1C1CC1	none (no result: VACV mCherry inh, Marburg entry inh, LASV entry inh, Vaccinia Venus)
COc1ccc(CN(C(=O)c2nsc(Cl)c2Cl)C(C(=O)NC2CCCCC2)c2ccc(OC)cc2)cc1 (configuration not stated)	HCV inhibitor inconclusive, Marburg entry inh 15µM, LASV entry inh inconclusive (no result: FMDV antiviral)
CN(C)CC[C@@H](c1ccc(Cl)cc1)c1ccccn1	HCV inhibitor inconclusive, Marburg entry inh 5.6µM!
CCOC(=O)c1[nH]c(C)c(CCC(=O)Nc2ccc(N(CC)CC)cc2C)c1C	LASV entry inh inconclusive (no result: HCV inhibitor, Marburg entry inh)
Cn1nnnc1SCCCNCc1ccc(-c2ccc(Br)cc2)o1	none (no result: HCV inhibitor)
CSc1nc(C)cc(OCC(=O)N/N=C/c2ccccc2O)n1	HCV inhibitor 6.3µM, VACV mCherry inh 11µM, Marburg entry inh 2.8µM, LASV entry inh inconclusive, FMDV antiviral inconclusive, Vaccinia Venus inconclusive
CCCOc1cccc([C@H]2/C(=C(/O)c3ccc(F)cc3)C(=O)C(=O)N2CCN(C)C)c1	none (no result: HCV inhibitor, VACV mCherry inh, LASV entry inh, FMDV antiviral, Vaccinia Venus)
O=C(CN1C(=O)c2cccc([N+](=O)[O-])c2C1=O)NCc1ccccc1	none
C[C@H](CO)N1C[C@H](C)[C@H](CN(C)C(=O)OCc2ccccc2)OCc2cnnn2CCCC1=O	none (no result: HCV inhibitor, Marburg entry inh, LASV entry inh)
CSc1ncc2c(n1)-c1ccccc1N(Cc1ccccc1C)S2(=O)=O	none (no result: HCV inhibitor, Marburg entry inh)
COCCOC(=O)C1=C(C)NC(C)=C(C(=O)OC(C)C)C1c1cccc([N+](=O)[O-])c1 (configuration not stated)	HCV inhibitor inconclusive, Marburg entry inh 5.6µM!, LASV entry inh inconclusive
CN(NC(=O)c1ccc(Cl)cc1)c1nc(-c2ccccc2)nnc1C(F)(F)F	Marburg entry inh inconclusive, FMDV antiviral 31.6µM
CN(Cc1nc(Cc2ccccc2F)no1)CC1(N2CCOCC2)CCCCC1	Marburg entry inh inconclusive
CNC(=O)c1ncccc1Nc1nc(Nc2cc3c(cc2OC)CCCN3C(=O)CN(C)C)nc2[nH]ccc12	LASV entry inh 3.97µM (no result: HCV inhibitor, VACV mCherry inh, Marburg entry inh, FMDV antiviral, Vaccinia Venus)

Screens as filed in PubChem.
